Test results reported in the supplement of paper PMC11732987, “Enantioselective OTUD7B fragment discovery through chemoproteomics screening and high-throughput optimisation” (Communications Chemistry, 2025).

Assays:
Assay in all cases: log2 ratio of Biotin-Ahx-Ub-VS probe labelling (fragment/DMSO); higher = less target engagement (more negative = stronger competition), active = hit call of the paper (q ≤ 0.05, log2 ratio ≤ -1)
Details in all cases: compound concentration: 200 uM; treatment time: 3 h
OTUD6B = molecular target: T1, OTUD6B (UniProt Q8N6M0)
T1 sequence (whole entry): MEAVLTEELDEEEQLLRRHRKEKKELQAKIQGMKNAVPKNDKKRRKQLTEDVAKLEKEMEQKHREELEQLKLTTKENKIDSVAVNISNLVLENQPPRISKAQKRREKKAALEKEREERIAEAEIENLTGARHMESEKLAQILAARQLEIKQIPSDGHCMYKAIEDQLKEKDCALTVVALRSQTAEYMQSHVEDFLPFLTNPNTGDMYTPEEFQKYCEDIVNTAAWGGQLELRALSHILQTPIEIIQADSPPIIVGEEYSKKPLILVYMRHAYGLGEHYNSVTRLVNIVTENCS
Outline: (§1)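 HEK293T lysate, 495 µg per sample in Tris/CHAPS/IGEPAL buffer with protease inhibitors, was treated in triplicate with fragment at 200 µM or vehicle for 3 h and then with Biotin-Ahx-Ub-VS at 0.5 µM final for 1 h. Labelled DUBs were NeutrAvidin-enriched, digested with LysC and trypsin, and run by diaPASEF LC-MS/MS. Spectronaut label-free quantities were global-median-normalised, and values are average log2 fragment/vehicle ratios by unpaired t-test on proteins with ≥2 unique peptides.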

OTUD7B = molecular target: T2, OTUD7B (UniProt Q6GQQ9)
T2 sequence (whole entry): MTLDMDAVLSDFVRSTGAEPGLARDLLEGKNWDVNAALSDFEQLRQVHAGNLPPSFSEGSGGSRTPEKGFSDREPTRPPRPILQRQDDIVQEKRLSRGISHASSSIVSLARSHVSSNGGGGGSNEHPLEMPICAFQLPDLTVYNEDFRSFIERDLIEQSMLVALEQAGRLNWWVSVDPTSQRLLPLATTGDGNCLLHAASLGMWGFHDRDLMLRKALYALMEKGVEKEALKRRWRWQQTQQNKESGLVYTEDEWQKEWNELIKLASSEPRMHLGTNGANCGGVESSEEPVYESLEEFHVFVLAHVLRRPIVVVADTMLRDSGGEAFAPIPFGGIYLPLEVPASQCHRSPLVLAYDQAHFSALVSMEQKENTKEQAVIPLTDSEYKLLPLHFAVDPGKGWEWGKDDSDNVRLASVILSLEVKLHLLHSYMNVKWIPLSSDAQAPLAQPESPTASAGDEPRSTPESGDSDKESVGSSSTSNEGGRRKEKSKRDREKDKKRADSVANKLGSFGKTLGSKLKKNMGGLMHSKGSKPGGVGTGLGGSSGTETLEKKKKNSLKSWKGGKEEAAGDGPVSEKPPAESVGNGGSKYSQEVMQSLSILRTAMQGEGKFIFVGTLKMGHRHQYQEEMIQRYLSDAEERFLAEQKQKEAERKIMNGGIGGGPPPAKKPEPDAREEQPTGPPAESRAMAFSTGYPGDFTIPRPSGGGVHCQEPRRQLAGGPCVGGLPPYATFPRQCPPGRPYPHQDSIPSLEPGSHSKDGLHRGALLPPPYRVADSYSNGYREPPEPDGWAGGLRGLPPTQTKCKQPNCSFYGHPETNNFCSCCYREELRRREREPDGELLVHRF
Outline: as §1

PRPF8 = PRPF8 (UniProt Q6P2Q9)
Outline: as §1

PSMD7 = molecular target: T3, PSMD7 (UniProt P51665)
T3 sequence (whole entry): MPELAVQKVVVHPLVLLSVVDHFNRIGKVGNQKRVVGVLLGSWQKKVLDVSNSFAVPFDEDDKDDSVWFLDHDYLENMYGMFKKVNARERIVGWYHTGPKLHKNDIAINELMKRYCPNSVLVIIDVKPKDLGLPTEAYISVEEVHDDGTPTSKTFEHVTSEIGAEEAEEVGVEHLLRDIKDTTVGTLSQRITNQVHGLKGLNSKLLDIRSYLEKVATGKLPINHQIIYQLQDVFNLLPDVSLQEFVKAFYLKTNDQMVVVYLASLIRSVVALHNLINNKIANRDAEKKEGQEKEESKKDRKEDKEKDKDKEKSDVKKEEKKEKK
Outline: as §1

UCHL1 = UCHL1 (UniProt P09936)
UCHL1, sequence (P09936 whole entry, looked up): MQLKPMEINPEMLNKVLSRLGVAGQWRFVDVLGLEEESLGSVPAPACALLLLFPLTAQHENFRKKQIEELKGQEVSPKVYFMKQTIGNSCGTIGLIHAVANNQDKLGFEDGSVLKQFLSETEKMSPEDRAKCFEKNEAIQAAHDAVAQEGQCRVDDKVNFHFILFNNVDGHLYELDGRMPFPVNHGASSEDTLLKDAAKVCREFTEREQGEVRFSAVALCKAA
Outline: as §1

UCHL3 = molecular target: T4, UCHL3 (UniProt P15374)
T4 sequence (whole entry): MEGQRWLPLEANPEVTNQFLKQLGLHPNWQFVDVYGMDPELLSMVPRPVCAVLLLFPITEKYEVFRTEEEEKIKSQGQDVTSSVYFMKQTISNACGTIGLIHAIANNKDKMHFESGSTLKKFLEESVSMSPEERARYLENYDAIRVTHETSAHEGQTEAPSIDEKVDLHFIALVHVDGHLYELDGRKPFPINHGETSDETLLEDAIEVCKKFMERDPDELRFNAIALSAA
Outline: as §1

UCHL5 = molecular target: T5, UCHL5 (UniProt Q9Y5K5)
T5 sequence (whole entry): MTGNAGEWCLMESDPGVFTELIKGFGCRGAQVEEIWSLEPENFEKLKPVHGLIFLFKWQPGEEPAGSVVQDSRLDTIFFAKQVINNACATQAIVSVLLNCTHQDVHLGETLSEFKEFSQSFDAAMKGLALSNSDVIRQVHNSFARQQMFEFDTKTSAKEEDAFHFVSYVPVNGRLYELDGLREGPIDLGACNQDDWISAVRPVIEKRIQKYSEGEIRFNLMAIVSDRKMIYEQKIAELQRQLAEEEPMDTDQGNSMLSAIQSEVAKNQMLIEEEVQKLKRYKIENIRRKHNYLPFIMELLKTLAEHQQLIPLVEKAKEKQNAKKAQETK
Outline: as §1

USP10 = USP10 (UniProt Q14694)
USP10, sequence (Q14694 whole entry): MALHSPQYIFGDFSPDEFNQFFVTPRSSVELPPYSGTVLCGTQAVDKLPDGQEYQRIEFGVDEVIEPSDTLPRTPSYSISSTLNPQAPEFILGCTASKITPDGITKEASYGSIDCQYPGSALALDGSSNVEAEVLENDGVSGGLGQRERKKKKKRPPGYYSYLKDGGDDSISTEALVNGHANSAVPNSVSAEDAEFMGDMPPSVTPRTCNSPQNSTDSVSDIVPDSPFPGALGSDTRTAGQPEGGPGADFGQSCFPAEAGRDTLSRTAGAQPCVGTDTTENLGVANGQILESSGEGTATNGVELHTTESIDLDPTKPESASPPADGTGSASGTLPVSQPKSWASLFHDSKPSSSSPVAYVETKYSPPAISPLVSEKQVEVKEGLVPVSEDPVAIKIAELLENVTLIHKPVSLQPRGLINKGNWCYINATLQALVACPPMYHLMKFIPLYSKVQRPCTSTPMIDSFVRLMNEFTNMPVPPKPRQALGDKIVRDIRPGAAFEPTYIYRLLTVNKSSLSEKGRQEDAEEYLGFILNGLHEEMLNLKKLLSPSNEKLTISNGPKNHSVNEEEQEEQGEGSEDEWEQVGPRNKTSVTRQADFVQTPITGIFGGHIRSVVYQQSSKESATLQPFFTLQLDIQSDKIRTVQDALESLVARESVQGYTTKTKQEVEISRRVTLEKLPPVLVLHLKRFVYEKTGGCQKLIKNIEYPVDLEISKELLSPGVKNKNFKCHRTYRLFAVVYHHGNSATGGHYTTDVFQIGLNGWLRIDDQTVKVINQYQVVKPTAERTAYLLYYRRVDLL
Outline: as §1

USP15 = molecular target: T6, USP15 (UniProt Q9Y4E8)
T6 sequence (whole entry): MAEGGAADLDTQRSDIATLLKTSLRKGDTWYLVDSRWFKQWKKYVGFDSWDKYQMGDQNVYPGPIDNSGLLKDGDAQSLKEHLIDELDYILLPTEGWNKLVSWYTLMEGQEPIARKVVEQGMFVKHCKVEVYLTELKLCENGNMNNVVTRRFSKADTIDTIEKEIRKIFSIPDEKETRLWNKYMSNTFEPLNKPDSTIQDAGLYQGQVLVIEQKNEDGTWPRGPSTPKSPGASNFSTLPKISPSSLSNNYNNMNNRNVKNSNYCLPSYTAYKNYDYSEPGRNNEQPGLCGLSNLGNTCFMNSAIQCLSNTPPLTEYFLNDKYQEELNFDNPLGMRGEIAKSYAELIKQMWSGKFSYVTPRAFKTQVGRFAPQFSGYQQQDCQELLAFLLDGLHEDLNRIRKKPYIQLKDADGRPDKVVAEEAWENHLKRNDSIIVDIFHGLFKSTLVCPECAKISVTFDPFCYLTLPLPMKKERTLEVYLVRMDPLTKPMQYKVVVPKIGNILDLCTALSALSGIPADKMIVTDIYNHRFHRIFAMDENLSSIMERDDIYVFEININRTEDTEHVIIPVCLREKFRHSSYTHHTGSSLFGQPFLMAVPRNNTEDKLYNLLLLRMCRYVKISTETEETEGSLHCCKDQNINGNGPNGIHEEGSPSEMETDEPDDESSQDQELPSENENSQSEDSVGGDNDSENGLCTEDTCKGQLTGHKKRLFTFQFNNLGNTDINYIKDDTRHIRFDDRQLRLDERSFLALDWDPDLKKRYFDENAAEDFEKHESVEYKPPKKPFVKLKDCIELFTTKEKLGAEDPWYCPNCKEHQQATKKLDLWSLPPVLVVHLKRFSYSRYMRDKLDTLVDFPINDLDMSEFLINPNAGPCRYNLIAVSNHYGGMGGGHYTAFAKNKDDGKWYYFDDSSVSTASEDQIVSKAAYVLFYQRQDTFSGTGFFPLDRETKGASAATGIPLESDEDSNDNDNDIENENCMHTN
Outline: as §1

USP16 = USP16 (UniProt Q9Y5T5)
USP16, sequence (Q9Y5T5 whole entry, looked up): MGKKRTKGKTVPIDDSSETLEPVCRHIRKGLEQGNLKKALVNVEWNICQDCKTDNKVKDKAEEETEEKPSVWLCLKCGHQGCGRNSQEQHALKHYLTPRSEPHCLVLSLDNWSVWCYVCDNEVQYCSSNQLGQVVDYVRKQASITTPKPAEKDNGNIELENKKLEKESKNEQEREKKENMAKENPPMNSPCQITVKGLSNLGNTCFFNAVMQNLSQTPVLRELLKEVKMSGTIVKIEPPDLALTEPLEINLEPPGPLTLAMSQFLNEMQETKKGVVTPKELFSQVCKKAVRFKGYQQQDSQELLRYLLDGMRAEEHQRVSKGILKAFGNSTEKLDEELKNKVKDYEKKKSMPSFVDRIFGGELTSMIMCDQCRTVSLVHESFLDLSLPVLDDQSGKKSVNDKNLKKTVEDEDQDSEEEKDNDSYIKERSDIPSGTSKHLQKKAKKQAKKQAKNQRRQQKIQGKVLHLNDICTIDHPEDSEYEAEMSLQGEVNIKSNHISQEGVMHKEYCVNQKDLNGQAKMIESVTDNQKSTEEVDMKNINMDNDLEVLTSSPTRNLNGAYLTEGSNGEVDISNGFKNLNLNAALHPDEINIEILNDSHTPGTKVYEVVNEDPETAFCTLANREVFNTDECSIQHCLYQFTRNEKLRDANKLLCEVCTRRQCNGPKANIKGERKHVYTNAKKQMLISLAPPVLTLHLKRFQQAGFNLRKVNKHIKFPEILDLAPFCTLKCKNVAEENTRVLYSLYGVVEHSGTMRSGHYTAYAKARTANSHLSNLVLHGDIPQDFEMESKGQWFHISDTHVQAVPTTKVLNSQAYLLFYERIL
Outline: as §1

Measured: log2 ratio of Biotin-Ahx-Ub-VS probe labelling

O=C(CCl)N(C1=CCCCC1)C1CC1
inactive: OTUD6B -0.00924 | OTUD7B -0.39 | PRPF8 0.215 | PSMD7 0.0445 | UCHL3 0.218 | UCHL5 -0.186 | USP10 -0.112 | USP15 -0.209 | USP16 -0.193
active: UCHL1 -1.24
